Laboratory results: PubChem BioAssay AID709 (SRMLSC, 2007)
In all, about 65,000 compounds went through this assay and about 3,600 (5.5%) were called active. What follows is part of a selection rich in actives, with near analogues and random picks from the rest. Unmarked numbers belong to inactive results.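 Rule for the calls: active = at 10 µM, mean starting fluorescence two-fold or more over control wells; inactive = the rest.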

Experiment: intrinsic fluorescence of library compounds, ex339/em460 – biochemical, MLSMR library, data from DPM-DC assay, artefact control, profiling panel (AID 709);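 note: signal is the first read of a kinetic run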
Conditions: compound autofluorescence, ex339/em460 nm, NADH buffer; at 10 µM; active compounds read high; 1 = no-compound wells, NADH background

Row | SMILES | fluorescence fold increase
1 | O=C(NCc1ccc(Cl)c(Cl)c1)c1cccnc1 | 0.91
2 | FC(F)(F)c1cc(-c2ccco2)nc(N2CCOCC2)n1 | 1.11
3 | O=C(Oc1ccc(-c2nc(-c3ccccn3)no2)cc1)c1ccccc1 | 1.09
4 | CN1CCN(CCCNC(=O)c2cc3c(=O)oc4ccccc4c3s2)CC1 | 1.53
5 | CC(NCCO)C(=O)C12CC3CC(CC(C3)C1)C2 (stereo not drawn) | 1.13
6 | COCCNC(=S)c1ccc(OC)cc1 | 1.02
7 | CCOC(=O)c1cc2occc2n1CC(=O)NC1CCC(C)CC1 (stereo not drawn) | 1.03
8 | COC(=O)Cc1csc(Nc2c(C)n(C)n(-c3ccccc3)c2=O)n1 | 1.09
9 | c1coc(-c2nc3nc4ccccc4n3nc2-c2ccco2)c1 | 0.92
10 | COc1cc(NS(=O)(=O)c2ccccc2)ccc1-n1nc(C)cc1C | 1.12
11 | Fc1ccc2[nH]c3c(N4CCN(Cc5ccc6c(c5)OCO6)CC4)ncnc3c2c1 | 1.38
12 | Cc1ccccc1S(=O)(=O)Cc1ccc(C(=O)NCCN2CCCCC2C)o1 (stereo not drawn) | 1.1
13 | CCCn1c(=O)c2[nH]c(C3CCCC3)nc2n(CCC)c1=O | 1.03
14 | Cc1cc(C)c2c(n1)nn1c(N3CCOCC3)cc(C)nc21 | 2.97 (active)
15 | Cc1cc(C(F)(F)F)nn1-c1nc(-c2ccco2)cc(C(F)(F)F)n1 | 2.81 (active)
16 | O=c1[nH][nH]c(=O)c2cc(N3CCCC3)ccc12 | 2.65 (active)
17 | CCCCC(=O)Nc1cc(C)c2c(=O)oc3ccccc3c2n1 | 1.19
18 | CCOC(=O)CCc1c(C)c(C#N)c2[nH]c3ccccc3n2c1=O | 2.29 (active)
19 | CCCC(=O)N=c1sc2cccc(F)c2n1C | 1.09
20 | COCCn1c(C)cc(C(=O)CSc2ncnc3sc4c(c23)CCC4)c1C | 1.55
21 | CCN(CC)S(=O)(=O)c1cccc(C(=O)Nc2cc(C)nn2-c2nc(C)cc(C)n2)c1 | 1.03
22 | Cc1c(C(=O)OCC(=O)N(CCC#N)c2ccccc2)oc2c1ccc1ccccc12 | 2.16 (active)
23 | CCOC(=O)C1CCN(C(=O)CSc2cc(=O)n(C)c3ccccc23)CC1 | 1.32
24 | CCc1ccc(NC(=O)CSc2nnc(-c3cnccn3)n2Cc2ccco2)cc1 | 1.06
25 | CC(=O)O[C@]1(C(C)=O)CC[C@H]2[C@@H]3C=C(C)C4=CC(=O)CC[C@]4(C)[C@H]3CC[C@@]21C | 1
26 | CCOC(=O)c1[nH]c2ccc(OC)cc2c1NC(=O)N1CCOCC1 | 3.83 (active)
27 | CCOc1nc(OCC)nc(-n2cc(-c3ccccc3)nn2)n1 | 1.06
28 | CN(C(=O)c1ccno1)c1nnc(-c2cccnc2)s1 | 1.68
